# Reference: article PMC11006913
# Key:
# Assay in all cases: PBM; 200 nM protein, PBS
# Conditions in all cases: dsDNA, one strand shown
# [1] = molecular target: HESX1 (Homo sapiens, UniProt Q9UBX0 95-180, R165K)
# [2] = molecular target: SHOX (Homo sapiens, UniProt O15266 103-189)
# [3] = molecular target: ALX4 (Homo sapiens, UniProt Q9H161 200-286, Q225E)
# [4] = molecular target: HESX1 (Homo sapiens, UniProt Q9UBX0 95-180)
# [5] = molecular target: MSX2 (Homo sapiens, UniProt P35548 130-214, R199I)
# [6] = molecular target: ALX3 (Homo sapiens, UniProt O95076 139-225, N203Q)
# [7] = molecular target: SHOX (Homo sapiens, UniProt O15266 103-189, R173C)
# [8] = molecular target: ALX3 (Homo sapiens, UniProt O95076 139-225)
# [9] = molecular target: PROP1 (Homo sapiens, UniProt O75360 56-141)
# [10] = molecular target: HESX1 (Homo sapiens, UniProt Q9UBX0 95-180, R109Q)
# [11] = molecular target: PROP1 (Homo sapiens, UniProt O75360 56-141, R99H)
# [12] = molecular target: ALX3 (Homo sapiens, UniProt O95076 139-225, L168Q)
# [13] = molecular target: HESX1 (Homo sapiens, UniProt Q9UBX0 95-180, P111T)
# [14] = molecular target: ALX3 (Homo sapiens, UniProt O95076 139-225, L168V)
# [15] = molecular target: PROP1 (Homo sapiens, UniProt O75360 56-141, F88S)
# [16] = molecular target: HESX1 (Homo sapiens, UniProt Q9UBX0 95-180, F115L)
# [17] = molecular target: ALX3 (Homo sapiens, UniProt O95076 139-225, N203S)
# [18] = molecular target: ALX1 (Homo sapiens, UniProt Q15699 118-204, L144V)
# [19] = molecular target: ALX1 (Homo sapiens, UniProt Q15699 118-204, L144R)
# [20] = molecular target: ALX1 (Homo sapiens, UniProt Q15699 118-204)
# Chain of ALX1 (Homo sapiens, UniProt Q15699 118-204) (Q15699 118-204): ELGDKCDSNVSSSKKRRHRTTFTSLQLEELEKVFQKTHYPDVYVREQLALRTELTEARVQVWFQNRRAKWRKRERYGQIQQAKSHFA
# Chain of ALX1 (Homo sapiens, UniProt Q15699 118-204, L144V) (Q15699 118-204 L144V): as the sequence (Q15699 118-204) above, with L27V counted along it
# Chain of ALX1 (Homo sapiens, UniProt Q15699 118-204, L144R) (Q15699 118-204 L144R): as the sequence (Q15699 118-204) above, with L27R counted along it
# Chain of PROP1 (Homo sapiens, UniProt O75360 56-141, F88S) (O75360 56-141 F88S): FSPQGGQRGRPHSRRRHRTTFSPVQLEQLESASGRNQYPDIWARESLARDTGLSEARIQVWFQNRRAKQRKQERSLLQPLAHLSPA
# Chain of ALX3 (Homo sapiens, UniProt O95076 139-225) (O95076 139-225): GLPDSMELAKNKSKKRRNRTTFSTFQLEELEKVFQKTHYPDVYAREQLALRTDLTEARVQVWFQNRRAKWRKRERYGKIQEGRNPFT
# Chain of HESX1 (Homo sapiens, UniProt Q9UBX0 95-180, F115L) (Q9UBX0 95-180 F115L): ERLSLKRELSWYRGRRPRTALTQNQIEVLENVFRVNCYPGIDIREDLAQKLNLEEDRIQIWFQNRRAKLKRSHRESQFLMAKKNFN
# Chain of ALX3 (Homo sapiens, UniProt O95076 139-225, N203S) (O95076 139-225 N203S): as the sequence (O95076 139-225) above, with N65S counted along it
# Chain of ALX3 (Homo sapiens, UniProt O95076 139-225, N203Q) (O95076 139-225 N203Q): as the sequence (O95076 139-225) above, with N65Q counted along it
# Chain of ALX4 (Q9H161 200-286 Q225E): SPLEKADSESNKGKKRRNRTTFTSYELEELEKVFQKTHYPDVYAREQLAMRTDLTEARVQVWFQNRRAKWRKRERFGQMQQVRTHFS
# Chain of PROP1 (Homo sapiens, UniProt O75360 56-141, R99H) (O75360 56-141 R99H): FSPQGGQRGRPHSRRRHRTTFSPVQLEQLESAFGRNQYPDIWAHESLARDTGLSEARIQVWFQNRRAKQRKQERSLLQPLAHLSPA
# Chain of MSX2 (P35548 130-214 R199I): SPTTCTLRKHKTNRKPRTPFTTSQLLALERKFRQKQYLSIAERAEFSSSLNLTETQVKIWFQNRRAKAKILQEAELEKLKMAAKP
# Chain of SHOX (Homo sapiens, UniProt O15266 103-189) (O15266 103-189): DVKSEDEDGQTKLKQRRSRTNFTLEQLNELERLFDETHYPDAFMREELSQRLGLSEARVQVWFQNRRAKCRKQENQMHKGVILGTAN
# Chain of ALX3 (Homo sapiens, UniProt O95076 139-225, L168V) (O95076 139-225 L168V): as the sequence (O95076 139-225) above, with L30V counted along it
# Chain of PROP1 (Homo sapiens, UniProt O75360 56-141) (O75360 56-141): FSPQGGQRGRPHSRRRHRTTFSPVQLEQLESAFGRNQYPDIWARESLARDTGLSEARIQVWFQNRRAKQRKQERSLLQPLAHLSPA
# Chain of ALX3 (Homo sapiens, UniProt O95076 139-225, L168Q) (O95076 139-225 L168Q): as the sequence (O95076 139-225) above, with L30Q counted along it
# Chain of HESX1 (Homo sapiens, UniProt Q9UBX0 95-180) (Q9UBX0 95-180): as the sequence (Q9UBX0 95-180 F115L) above, with L21F counted along it
# Chain of SHOX (Homo sapiens, UniProt O15266 103-189, R173C) (O15266 103-189 R173C): as the sequence (O15266 103-189) above, with R71C counted along it
# Chain of HESX1 (Homo sapiens, UniProt Q9UBX0 95-180, P111T) (Q9UBX0 95-180 P111T): as the sequence (Q9UBX0 95-180 F115L) above, with P17T, L21F counted along it
# Chain of HESX1 (Homo sapiens, UniProt Q9UBX0 95-180, R165K) (Q9UBX0 95-180 R165K): as the sequence (Q9UBX0 95-180 F115L) above, with L21F, R71K counted along it
# Chain of HESX1 (Homo sapiens, UniProt Q9UBX0 95-180, R109Q) (Q9UBX0 95-180 R109Q): as the sequence (Q9UBX0 95-180 F115L) above, with R15Q, L21F counted along it
Sequence,binding signal [1],binding signal [2],binding signal [3],binding signal [4],binding signal [5],binding signal [6],binding signal [7],binding signal [8],binding signal [9],binding signal [10],binding signal [11],binding signal [12],binding signal [13],binding signal [14],binding signal [15],binding signal [16],binding signal [17],binding signal [18],binding signal [19],binding signal [20]
AACAATTA,"12 upbm affinity estimate (log intensity, higher = more binding, comparable within an allelic series)","11.5 upbm affinity estimate (log intensity, higher = more binding, comparable within an allelic series)","12.8 upbm affinity estimate (log intensity, higher = more binding, comparable within an allelic series)","12.2 upbm affinity estimate (log intensity, higher = more binding, comparable within an allelic series)","12.8 upbm affinity estimate (log intensity, higher = more binding, comparable within an allelic series)","8.48 upbm affinity estimate (log intensity, higher = more binding, comparable within an allelic series)","9.19 upbm affinity estimate (log intensity, higher = more binding, comparable within an allelic series)","12.2 upbm affinity estimate (log intensity, higher = more binding, comparable within an allelic series)","11.1 upbm affinity estimate (log intensity, higher = more binding, comparable within an allelic series)","8.73 upbm affinity estimate (log intensity, higher = more binding, comparable within an allelic series)","11.2 upbm affinity estimate (log intensity, higher = more binding, comparable within an allelic series)","10.3 upbm affinity estimate (log intensity, higher = more binding, comparable within an allelic series)","10.6 upbm affinity estimate (log intensity, higher = more binding, comparable within an allelic series)","9.75 upbm affinity estimate (log intensity, higher = more binding, comparable within an allelic series)","7.78 upbm affinity estimate (log intensity, higher = more binding, comparable within an allelic series)","7.66 upbm affinity estimate (log intensity, higher = more binding, comparable within an allelic series)","8.6 upbm affinity estimate (log intensity, higher = more binding, comparable within an allelic series)",,,
ACTAATTA,"13.9 upbm affinity estimate (log intensity, higher = more binding, comparable within an allelic series)","13.2 upbm affinity estimate (log intensity, higher = more binding, comparable within an allelic series)","14.3 upbm affinity estimate (log intensity, higher = more binding, comparable within an allelic series)","13.5 upbm affinity estimate (log intensity, higher = more binding, comparable within an allelic series)","13.5 upbm affinity estimate (log intensity, higher = more binding, comparable within an allelic series)","8.59 upbm affinity estimate (log intensity, higher = more binding, comparable within an allelic series)","10.6 upbm affinity estimate (log intensity, higher = more binding, comparable within an allelic series)","12.9 upbm affinity estimate (log intensity, higher = more binding, comparable within an allelic series)","12.2 upbm affinity estimate (log intensity, higher = more binding, comparable within an allelic series)","10.5 upbm affinity estimate (log intensity, higher = more binding, comparable within an allelic series)","12.4 upbm affinity estimate (log intensity, higher = more binding, comparable within an allelic series)","11.5 upbm affinity estimate (log intensity, higher = more binding, comparable within an allelic series)","12.4 upbm affinity estimate (log intensity, higher = more binding, comparable within an allelic series)","11.2 upbm affinity estimate (log intensity, higher = more binding, comparable within an allelic series)","8.34 upbm affinity estimate (log intensity, higher = more binding, comparable within an allelic series)","8.35 upbm affinity estimate (log intensity, higher = more binding, comparable within an allelic series)","8.73 upbm affinity estimate (log intensity, higher = more binding, comparable within an allelic series)","12.4 upbm affinity estimate (log intensity, higher = more binding, comparable within an allelic series)","12 upbm affinity estimate (log intensity, higher = more binding, comparable within an allelic series)","13 upbm affinity estimate (log intensity, higher = more binding, comparable within an allelic series)"
CTCAATTA,"12.7 upbm affinity estimate (log intensity, higher = more binding, comparable within an allelic series)","12 upbm affinity estimate (log intensity, higher = more binding, comparable within an allelic series)","13.1 upbm affinity estimate (log intensity, higher = more binding, comparable within an allelic series)","12.7 upbm affinity estimate (log intensity, higher = more binding, comparable within an allelic series)","12.7 upbm affinity estimate (log intensity, higher = more binding, comparable within an allelic series)","8.29 upbm affinity estimate (log intensity, higher = more binding, comparable within an allelic series)","9.56 upbm affinity estimate (log intensity, higher = more binding, comparable within an allelic series)","12.5 upbm affinity estimate (log intensity, higher = more binding, comparable within an allelic series)","11.5 upbm affinity estimate (log intensity, higher = more binding, comparable within an allelic series)","9.12 upbm affinity estimate (log intensity, higher = more binding, comparable within an allelic series)","11.6 upbm affinity estimate (log intensity, higher = more binding, comparable within an allelic series)","10.5 upbm affinity estimate (log intensity, higher = more binding, comparable within an allelic series)","11.2 upbm affinity estimate (log intensity, higher = more binding, comparable within an allelic series)","9.95 upbm affinity estimate (log intensity, higher = more binding, comparable within an allelic series)","7.64 upbm affinity estimate (log intensity, higher = more binding, comparable within an allelic series)","7.72 upbm affinity estimate (log intensity, higher = more binding, comparable within an allelic series)","8.43 upbm affinity estimate (log intensity, higher = more binding, comparable within an allelic series)","11.8 upbm affinity estimate (log intensity, higher = more binding, comparable within an allelic series)","11.5 upbm affinity estimate (log intensity, higher = more binding, comparable within an allelic series)","12.4 upbm affinity estimate (log intensity, higher = more binding, comparable within an allelic series)"
ACTAATTG,"13 upbm affinity estimate (log intensity, higher = more binding, comparable within an allelic series)","12.3 upbm affinity estimate (log intensity, higher = more binding, comparable within an allelic series)","13.4 upbm affinity estimate (log intensity, higher = more binding, comparable within an allelic series)","13 upbm affinity estimate (log intensity, higher = more binding, comparable within an allelic series)","13.1 upbm affinity estimate (log intensity, higher = more binding, comparable within an allelic series)","8.32 upbm affinity estimate (log intensity, higher = more binding, comparable within an allelic series)","9.68 upbm affinity estimate (log intensity, higher = more binding, comparable within an allelic series)","12.5 upbm affinity estimate (log intensity, higher = more binding, comparable within an allelic series)","11.5 upbm affinity estimate (log intensity, higher = more binding, comparable within an allelic series)","9.82 upbm affinity estimate (log intensity, higher = more binding, comparable within an allelic series)","11.9 upbm affinity estimate (log intensity, higher = more binding, comparable within an allelic series)","10.8 upbm affinity estimate (log intensity, higher = more binding, comparable within an allelic series)","11.6 upbm affinity estimate (log intensity, higher = more binding, comparable within an allelic series)","10.2 upbm affinity estimate (log intensity, higher = more binding, comparable within an allelic series)","7.65 upbm affinity estimate (log intensity, higher = more binding, comparable within an allelic series)","7.98 upbm affinity estimate (log intensity, higher = more binding, comparable within an allelic series)","8.46 upbm affinity estimate (log intensity, higher = more binding, comparable within an allelic series)","11.9 upbm affinity estimate (log intensity, higher = more binding, comparable within an allelic series)","11.5 upbm affinity estimate (log intensity, higher = more binding, comparable within an allelic series)","12.6 upbm affinity estimate (log intensity, higher = more binding, comparable within an allelic series)"
